# Bioassay records: PubChem BioAssay, National Center for Advancing Translational Sciences (NCATS)
# IP6K1 inh: inhibitors of human IP6K1 | Q92551 | 140,000 tested, 0.81% active | activity change, % (series mostly up to about 58 µM) | IP6K1 kinase, ADP-Glo luminescence, 2 h; active compounds read low; in the data active = activity change below about -25%
#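 ADP-Glo luminescence measures ADP made by human IP6K1 during a 2 h RT reaction with ATP/IP6 (mix at 1.3 mM/130 uM); top library doses 57.5 and 19.1 uM final.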
# HEK293 viab: cell viability loss counter-screen; 150,000 tested, 0.12% active; Potency, µM (series often up to 57.1 µM), actives largely listed as cytotoxic; HEK-293-SNCA-luc viability, GF-AFC fluorescence, 24 h; also: nearly all actives have a fitted effect of over 30% in size
#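 Cytotoxicity counterscreen: after 24 h compound treatment of genome-edited SNCA-luciferase HEK-293 cells, live-cell protease substrate GF-AFC read by fluorescence after 30 min; activity scaled between DMSO (0%) and medium-only (-100%), curves Hill-fitted.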
# SNCA expr inh: reduces expression of the alpha-synuclein gene; Potency, µM (top dose mostly 57.2 µM), actives largely listed as inhibitors; 140,000 tested, 0.17% active; HEK-293 SNCA-luciferase knock-in, luminescence, 24 h; also: nearly all actives have a fitted effect of over 45% in size
# KDM5B inh: KDM5B demethylase inhibition; 220,000 tested, 2.6% active; Potency, µM (series often up to 57.7 µM), most hits filed as inhibitors; Q9UGL1; KDM5B demethylase, FDH-coupled NADH fluorescence (FDH is formaldehyde dehydrogenase); also: nearly all actives have a fitted effect of over 70% in size
#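 qHTS format, multiple compound concentrations. Buffer 50 mM HEPES pH 7.5/0.01% Tween-20; 200 nM KDM5BΔAP final; 10 min compound preincubation; substrate-mix levels 12.5 µM peptide, 25 µM α-KG, 0.25 mM NAD⁺; 30 min RT; ΔRFU.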
# IP6K1 conf: confirmation of human IP6K1 inhibitors | Potency, µM (highest dose often 49 µM), actives largely listed as inhibitors | recombinant IP6K1 kinase, ADP-Glo luminescence, 2 h | shares compounds with IP6K1 inh | 1,200 tested, 13% active; also: nearly all actives have a fitted effect of over 65% in size
# Numbers stand for hits; n = inactive; u = inconclusive; x = no result given; ! = not confirmed by another sample. This is a sample that favours compounds with a hit; in the whole collection about 2.8% have one here. Unless noted, calls follow the shape of the dose curve; as a rule, active = well fitted curve in the direction sought with a large enough effect; inconclusive = small, poorly fitted or top-dose-only effect, or another doubt; inactive = no such curve, though single readings can be large; an effect the other way counts as inactive or inconclusive.
SMILES,IP6K1 inh,HEK293 viab,SNCA expr inh,KDM5B inh,IP6K1 conf
CC1=C[C@@H](CN2CCN(c3ccccn3)CC2)[C@H](C(C)C)C[C@H]1Cc1nnc(-c2ccc(C)cc2)o1,n,u,u,u,x
O=C(NC1CC1)c1cc(C2CC2)nc2onc(C3CCNCC3)c12,n,n,n,u,x
COc1cc2nc(-c3cc(F)ccc3O)nc(N[C@@H]3CNC[C@H]3C(C)(C)O)c2cc1OC,-62,u,x,x,3.3µM
CCCc1ccc(C(=O)O)s1,x,x,x,n,x
CCc1noc(-c2ccn3c(CNC(=O)c4cc(Cl)ccc4OC)nnc3c2)n1,n,n,n,n,x
Cc1nc2n(c1C(=O)Nc1cc(-c3ccc(F)cc3)[nH]n1)CCC(Nc1ccc(F)cc1)C2 (centres undefined),n,n,u,u,x
O=C(O)c1cc2c(Br)cccc2[nH]1,x,x,x,n,x
Cn1c(=O)[nH]c(=O)c2c1nc(N1CCN(c3cccc(Cl)c3)CC1)n2Cc1ccccc1,x,x,x,n,x
CC(C)C(=O)N1CCN(C(=O)C2CC(=O)N(c3cccc(C(F)(F)F)c3)C2)CC1 (centres undefined),x,x,x,n,x
COC(=O)N(C)Cc1cccc(N2CCN(C(=O)c3c(Cl)cccc3Cl)CC2)c1F,n,x,x,x,x
CC1CN(c2ccc(Cl)cc2)C(=O)CN1C(=O)CCn1cccc1 (centres undefined),-33,n,n,u,n
Cc1ccccc1S(=O)(=O)N1CCCC(CCC(=O)NC2CCCCCC2)C1 (centres undefined),n,n,u,u,x
Cc1cnc(NC(=O)c2ccc3c(c2)OCCN(CCC(F)(F)F)C3)s1,n,n,n,n,x
OC1CCN(c2ccnc(N3CC[C@@H](c4ccc5c(c4)OCO5)[C@H](O)C3)n2)CC1,n,n,n,n,x
Cc1cc(CNC(=O)Cc2nonc2C)c2[nH]c(-c3ccccc3)c(C)c2c1,-29,n,n,u,n
CN(C)c1cc(=O)c2ccnc(-c3cccc(C(F)(F)F)c3)c2o1,-33,n,n,n,u
COc1ccc(N2C(=O)C(C)(C)CS2(=O)=O)cc1S(=O)(=O)N1CCc2ccccc21,x,x,x,n,x
CCc1ccc(NC(=O)C2CCN(c3cc(C(F)(F)F)ncn3)CC2)cc1,n,n,n,u,x
CCOc1ccc2oc(=O)cc(CN3CCN(C(=O)c4cccc(Cl)c4)CC3)c2c1,-29,n,u,u,n
O=S(=O)(NCC1Cn2cccc2CN1Cc1ccccc1)c1ccccc1 (centres undefined),n,n,n,x,x
O=C1C(SCCO)=C(SCCO)C(=O)c2ccccc21,x,n,u,x,10µM
CCOc1ccc(CNC(=O)C(C)n2ncn3cccc3c2=O)cc1 (centres undefined),-27,n,n,n,n
Brc1ccc2[nH]c3c(c2c1)CCCC3=NCc1ccccc1,x,x,x,n,x
COc1ccc(C(=O)NCc2nnc3c(-c4nc(C5CC5)no4)cccn23)c(C)c1,n,n,u,n,x
